The source of these data is PubChem BioAssay (NCATS).

The nature of test [1]: AP1 Signaling Pathway (AID 357). Note: % is set by controls: 0 for no effect and ±100 for the full control effect. Put shortly: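 AP-1-bla ME-180 cells with beta-lactamase reporter under AP-1 response element, stimulated with EC50 EGF; compounds titrated, 5 hours at 37 degrees Celsius. CCF4 read at 460/530 nm ratio; positive and negative modulators judged by AC50.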
The nature of test [2]: Stat Signaling Pathway (AID 446).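 Note: ME-180 cervical cancer cells given 40 pM IL-6 alongside compound; SIE-controlled beta-lactamase reporter measured as 460/530 nm FRET emission ratio; % is set by controls: 0 for no effect and ±100 for the full control effect.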 An outline of the steps: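 FRET read-out (405 nm excitation, 460/530 nm emission) of a beta-lactamase reporter under a STAT-inducible element in ME-180 cervical carcinoma cells. Cells with compound receive 40 pM IL-6 for 5 h. Values are normalised to AC90 stimulation and AC90 JAK-inhibitor controls.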
Test [3] addresses Mitogen-activated protein kinase 10 (Mus musculus) (UniProt Q61831). Briefly: JNK3 AlphaScreen Assay (AID 530).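 Note: kinase came from lysate of stimulated human HepG2 cells; signal reports phosphorylation of biotinylated GST-cJun 1-79 at Ser73 with 10 µM ATP; % is set by controls: 0 for no effect and ±100 for the full control effect.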 An outline of the steps: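 HepG2 lysate (IL-1b/TNFa pre-activated) + biotin-GST-cJun 1-79 + anti-pSer73 cJun; cpd titration, 15 min RT; ATP 10 uM start; Tris pH 7.6, MgCl2, DTT, vanadate; beads in EDTA buffer; AlphaScreen.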
Test [4] addresses 3',5'-cyclic-AMP phosphodiesterase 4B (Homo sapiens) (UniProt Q07343). Description: qHTS Assay for Inhibitors of PDE-IV (AID 607; active = well fitted activation curve with a large enough effect in the main read-out, with a control signal flat, not every such curve was filed as active; note: % of control where 0% means no effect). An outline of the steps: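 Cell-based read-out of cAMP via a modified cyclic nucleotide-gated channel and membrane potential dye (535/590 nm) in HEK293 cells expressing PDE4 endogenously. Compounds tested up to 22.9 uM final; 100 uM RO 20-1724 reference.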
(In general: qHTS replaces the single test concentration by a dilution series.)

The nature of test [5]: qHTS Assay for Lipid Storage Modulators (AID 1519; calls by dose curve). The note with it: Drosophila S3 cells, BODIPY lipid droplet/cell ratio, laser cytometry, cells loaded with oleic acid; for activity change, negative = inhibition: at 25.7 µM (top of the series). An outline of the steps: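 Cells seeded at 5,000 per well were treated with compounds over a concentration series and loaded with oleic acid (400 uM, as added). Lipid droplet fluorescence (488 nm excitation, 500-530 nm channel) was read by laser-scanning cytometry and normalized to 20 uM Triacsin C.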

For test [6], the target named is ATP-dependent 6-phosphofructokinase (Trypanosoma brucei brucei) (UniProt O15648). Briefly: qHTS Assay to Find Inhibitors of T. brucei phosphofructokinase: hit validation (AID 492961; active = well fitted curve in the direction sought with a large enough effect; an effect the other way counts as inactive or inconclusive; note: % is set by controls: 0 for no effect and ±100 for the full control effect). An outline of the steps:
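Luminescence from ADP-Glo reports ADP generated as T. brucei PFK (1.25 nM) phosphorylates 0.5 mM fructose-6-phosphate using 0.1 mM ATP. Reactions ran 45 min at room temperature, pH 8.0.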

For test [7], the target named is Ubiquitin carboxyl-terminal hydrolase 1 (Homo sapiens) (UniProt O94782). Briefly: Inhibitors of USP1/UAF1: Pilot qHTS (AID 504865; active = well fitted curve in the direction sought with a large enough effect; an effect the other way counts as inactive or inconclusive;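 note: rhodamine fluorescence freed from ubiquitin-rhodamine substrate followed over time; top concentration of the series differs between compounds; % is set by controls: 0 for no effect and ±100 for the full control effect; nearly all actives have a fitted effect of over 35% in size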). Put shortly:
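In 50mM HEPES pH 7.8 containing 0.5mM EDTA, 1mM TCEP, 0.1 mg/ml BSA and 0.01% Tween-20, 1nM USP1/UAF1 is exposed to compound for 15 min, then Ub-Rho (150nM final) is added and fluorescence is read over time.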

Test [8] concerns the target Luciferin 4-monooxygenase (Photinus pyralis) (UniProt P08659). Description: Biochemical firefly luciferase enzyme assay for NPC (AID 624030; active = well fitted curve in the direction sought with a large enough effect; an effect the other way counts as inactive or inconclusive;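 note: purified P. pyralis luciferase at 10 nM with luciferin and ATP substrate; 0% = DMSO and -100% = full luciferase inhibition by PTC124 control; nearly all actives have a fitted effect of over 70% in size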). Put shortly: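 Purified P. pyralis luciferase at 10 nM in 50 mM Tris Acetate (final), luminescence read within 5 minutes of enzyme addition to compounds. Activity normalised to PTC124 versus DMSO; concentration-response curves classed by r2, magnitude and activity.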

Test [9] can be described thus: S16 Schwann cell PMP22 intronic element firefly luciferase assay (AID 624032; active = well fitted curve in the direction sought with a large enough effect; an effect the other way counts as inactive or inconclusive;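 note: plate controls were DMSO for no effect and PTC124 positive control mean for full effect; nearly all actives have a fitted effect of over 30% in size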). An outline of the steps: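 Rat S16 Schwann cells stably carrying firefly luciferase driven by a PMP22 intronic element, in 10% FBS, treated 24 h at 37 C. ONE-Glo luminescence normalized to PTC124 control and DMSO (0%); curves classed by r2, magnitude and activity.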
Test [10] is described as follows: qHTS profiling for inhibitors of Plasmodium falciparum proliferation (AID 504749; active = well fitted curve in the direction sought with a large enough effect; an effect the other way counts as inactive or inconclusive;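 note: 0% = DMSO vehicle and full inhibition = artemisinin control; nearly all actives have a fitted effect of over 60% in size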). As to conditions: P. falciparum in erythrocytes, SYBR Green DNA, 72 h; at 12.8 µM (top of the series); parasite line A. Put shortly:
(§1)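 SYBR Green fluorescence (ex 485 nm, em 535 nm) reports parasite DNA after 72 h compound exposure of infected red cells at 0.3% parasitemia, 2.5% hematocrit; signal normalized to 0.29 uM artemisinin and vehicle wells.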

The subject of the next test is C2A. The test is described as above. As to conditions: P. falciparum in erythrocytes, SYBR Green DNA, 72 h; series mostly up to 28.7 µM. Put shortly: as §1
The next test deals with CP192. The description is as above. The note with it: P. falciparum in erythrocytes, SYBR Green DNA, 72 h; series mostly up to 28.7 µM. An outline of the steps: as §1
A further test relates to CP262. The description is as above. The note with it: P. falciparum in erythrocytes, SYBR Green DNA, 72 h; series mostly up to 28.7 µM. An outline of the steps:
as §1

For the next test, the system named is CP286. The test is described as above. The note with it: P. falciparum in erythrocytes, SYBR Green DNA, 72 h; series mostly up to 28.7 µM. An outline of the steps: as §1
In the next test the test system is FAB9. The description is as above. As to conditions: P. falciparum in erythrocytes, SYBR Green DNA, 72 h; series mostly up to 28.7 µM. Put shortly: as §1
In test [11] the target is Glucocorticoid receptor (Homo sapiens) (UniProt P04150). Briefly: GR-GFP Redistribution (AID 450;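 active = compounds whose dose series gives a full or clear partial fitted curve of increased nuclear translocation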; note: potency is the fitted concentration of half-maximal effect). The note with it: U2OS GR-GFP nuclear translocation, laser cytometry, 2 h.
Test [12] shares this target. Briefly: GR-EFC Redistribution (AID 451; calls by dose curve; note: potency is the fitted concentration of half-maximal effect). As to conditions: CHO-K1 GR-EFC translocation, beta-gal luminescence, 2 h. Put shortly: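 CHO-K1 cells expressing nuclear EA and GR-ED fragments of b-gal; compounds titrated up to 46 uM final, 2 h at 37 C. GR nuclear translocation read as complemented b-gal luminescence after 1 h RT detection.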
The target of test [13] is Cytochrome P450 3A4 (Homo sapiens) (UniProt P08684). Briefly: qHTS Assay for Activators of Cytochrome P450 3A4 (AID 885; active = well fitted curve in the direction sought with a large enough effect; an effect the other way counts as inactive or inconclusive; note: nearly all actives have a fitted effect of over 65% in size). Put shortly: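 Luminescent readout of luciferin formed from 25 uM Luciferin-PPXE (KM level) by 20 nM CYP3A4 in 200 mM KPO4, with 60 min NADPH-driven reaction at room temperature after 10 min compound exposure. Ketoconazole (57 uM) defined 100% inhibition.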

Test [14] can be described thus: NFAT Signaling Pathway (AID 444). As to conditions: Jurkat NFAT-bla M1, carbachol, beta-lactamase ratio, 5 h; at 17.2 µM (top of the series). An outline of the steps: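 Jurkat cells with NFAT-driven β-lactamase reporter and co-expressed M1 receptor, stimulated with carbachol (final 1 uM, ~EC50), compound titration, 5 h at 37 °C. CCF4 loaded 1 h at RT; 460/530 nm ratio gave %activity and AC50.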

Where [15] appears, read: measured here: cell count channel max response.
Where [16] appears, read: measured here: lipid channel max response.

Molecules are shown by their SMILES. Records with an inconclusive call do not appear. Activity calls are given as the source filed them. Unless noted, calls come from the whole dose curve; as a rule, active = well fitted curve in either direction with a large enough effect (not every such curve was filed as active); inconclusive = small, poorly fitted or top-dose-only effect, or another doubt; inactive = flat fitted curve, though single readings scatter. Bounds are passed on as bounds.

Chain of Ubiquitin carboxyl-terminal hydrolase 1 (Homo sapiens) (O94782 whole entry, looked up): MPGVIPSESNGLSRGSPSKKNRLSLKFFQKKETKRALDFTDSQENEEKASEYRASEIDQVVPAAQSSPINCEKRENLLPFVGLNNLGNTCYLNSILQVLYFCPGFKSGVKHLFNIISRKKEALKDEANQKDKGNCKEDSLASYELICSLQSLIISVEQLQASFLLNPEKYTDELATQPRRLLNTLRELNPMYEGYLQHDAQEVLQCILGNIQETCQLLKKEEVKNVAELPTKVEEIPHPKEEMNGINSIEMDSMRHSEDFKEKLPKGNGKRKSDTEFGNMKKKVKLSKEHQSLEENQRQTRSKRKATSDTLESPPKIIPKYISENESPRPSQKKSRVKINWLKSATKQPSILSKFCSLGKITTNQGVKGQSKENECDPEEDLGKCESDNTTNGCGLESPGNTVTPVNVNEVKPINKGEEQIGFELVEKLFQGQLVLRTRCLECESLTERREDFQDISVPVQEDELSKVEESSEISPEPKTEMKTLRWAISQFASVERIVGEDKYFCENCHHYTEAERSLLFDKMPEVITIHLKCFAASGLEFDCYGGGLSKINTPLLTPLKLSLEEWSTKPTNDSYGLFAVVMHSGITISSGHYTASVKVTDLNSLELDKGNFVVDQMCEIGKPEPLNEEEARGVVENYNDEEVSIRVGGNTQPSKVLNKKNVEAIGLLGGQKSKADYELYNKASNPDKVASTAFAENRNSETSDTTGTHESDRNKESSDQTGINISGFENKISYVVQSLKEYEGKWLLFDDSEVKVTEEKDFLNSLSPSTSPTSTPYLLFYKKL
Chain of 3',5'-cyclic-AMP phosphodiesterase 4B (Homo sapiens) (Q07343 whole entry, looked up): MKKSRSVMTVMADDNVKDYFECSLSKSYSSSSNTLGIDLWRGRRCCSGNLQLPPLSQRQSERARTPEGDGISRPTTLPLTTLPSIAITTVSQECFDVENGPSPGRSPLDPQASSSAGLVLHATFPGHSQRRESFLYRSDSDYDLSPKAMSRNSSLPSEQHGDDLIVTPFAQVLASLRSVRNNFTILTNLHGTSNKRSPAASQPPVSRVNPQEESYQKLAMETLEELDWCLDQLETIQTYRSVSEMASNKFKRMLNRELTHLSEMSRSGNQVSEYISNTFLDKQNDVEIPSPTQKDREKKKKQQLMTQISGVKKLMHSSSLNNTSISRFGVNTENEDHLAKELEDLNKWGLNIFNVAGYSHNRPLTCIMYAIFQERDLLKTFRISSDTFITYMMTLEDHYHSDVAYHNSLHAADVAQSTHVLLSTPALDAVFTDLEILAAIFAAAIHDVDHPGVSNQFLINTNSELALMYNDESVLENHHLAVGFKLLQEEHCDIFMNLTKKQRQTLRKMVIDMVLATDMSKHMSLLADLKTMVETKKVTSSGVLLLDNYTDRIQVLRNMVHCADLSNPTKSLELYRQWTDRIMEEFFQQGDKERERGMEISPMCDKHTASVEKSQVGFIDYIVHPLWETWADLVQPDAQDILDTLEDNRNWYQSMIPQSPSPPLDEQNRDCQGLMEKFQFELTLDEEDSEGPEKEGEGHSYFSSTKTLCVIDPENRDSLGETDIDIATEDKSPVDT
Chain of Glucocorticoid receptor (Homo sapiens) (P04150 whole entry, looked up, the tested form may be a part): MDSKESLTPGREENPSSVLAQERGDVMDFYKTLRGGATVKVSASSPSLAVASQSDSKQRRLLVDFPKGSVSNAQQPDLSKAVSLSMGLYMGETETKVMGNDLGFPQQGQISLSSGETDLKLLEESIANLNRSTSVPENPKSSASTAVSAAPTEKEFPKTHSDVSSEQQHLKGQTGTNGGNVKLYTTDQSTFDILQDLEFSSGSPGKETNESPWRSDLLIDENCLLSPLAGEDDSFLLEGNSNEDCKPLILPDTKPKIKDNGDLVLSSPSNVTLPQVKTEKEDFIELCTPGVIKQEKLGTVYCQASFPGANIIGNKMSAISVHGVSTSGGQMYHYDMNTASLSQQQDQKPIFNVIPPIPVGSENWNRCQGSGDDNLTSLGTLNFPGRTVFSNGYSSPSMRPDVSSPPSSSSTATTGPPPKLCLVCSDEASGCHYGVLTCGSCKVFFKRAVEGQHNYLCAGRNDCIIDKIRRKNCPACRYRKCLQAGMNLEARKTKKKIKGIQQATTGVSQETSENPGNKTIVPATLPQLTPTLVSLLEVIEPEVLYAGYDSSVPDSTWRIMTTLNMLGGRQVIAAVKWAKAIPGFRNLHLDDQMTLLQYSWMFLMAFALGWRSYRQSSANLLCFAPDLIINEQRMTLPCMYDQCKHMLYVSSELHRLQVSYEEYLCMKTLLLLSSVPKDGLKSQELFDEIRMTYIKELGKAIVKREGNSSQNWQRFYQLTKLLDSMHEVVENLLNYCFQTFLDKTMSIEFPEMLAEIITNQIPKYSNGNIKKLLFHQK
Chain of ATP-dependent 6-phosphofructokinase (Trypanosoma brucei brucei) (O15648 whole entry, looked up): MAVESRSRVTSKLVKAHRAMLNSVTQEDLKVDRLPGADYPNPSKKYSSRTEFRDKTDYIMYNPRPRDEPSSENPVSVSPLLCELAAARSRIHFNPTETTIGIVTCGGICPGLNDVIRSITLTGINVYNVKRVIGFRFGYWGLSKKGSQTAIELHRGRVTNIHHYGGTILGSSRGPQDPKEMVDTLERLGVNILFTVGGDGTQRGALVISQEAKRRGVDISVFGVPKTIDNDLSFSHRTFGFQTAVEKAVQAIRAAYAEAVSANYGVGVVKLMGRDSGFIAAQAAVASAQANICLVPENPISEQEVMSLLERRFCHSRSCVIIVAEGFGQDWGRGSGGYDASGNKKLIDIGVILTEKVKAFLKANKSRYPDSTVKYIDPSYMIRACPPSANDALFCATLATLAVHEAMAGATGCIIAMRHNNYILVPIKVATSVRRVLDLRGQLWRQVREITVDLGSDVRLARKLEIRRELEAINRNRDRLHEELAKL
Chain of Cytochrome P450 3A4 (Homo sapiens) (P08684 whole entry, looked up): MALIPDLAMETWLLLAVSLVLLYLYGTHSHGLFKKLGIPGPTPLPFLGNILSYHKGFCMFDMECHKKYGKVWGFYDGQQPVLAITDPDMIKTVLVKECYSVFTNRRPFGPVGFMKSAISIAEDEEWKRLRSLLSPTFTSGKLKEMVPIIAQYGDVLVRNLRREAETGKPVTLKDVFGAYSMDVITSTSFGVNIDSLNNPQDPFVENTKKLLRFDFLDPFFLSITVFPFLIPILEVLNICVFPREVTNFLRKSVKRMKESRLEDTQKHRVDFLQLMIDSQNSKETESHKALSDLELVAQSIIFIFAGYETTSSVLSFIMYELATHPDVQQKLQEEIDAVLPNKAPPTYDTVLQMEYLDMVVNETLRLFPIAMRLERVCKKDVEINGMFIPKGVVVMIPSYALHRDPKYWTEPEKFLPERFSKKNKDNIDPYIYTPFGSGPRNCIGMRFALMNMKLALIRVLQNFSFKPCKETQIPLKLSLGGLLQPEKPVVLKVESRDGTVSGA
Chain of Luciferin 4-monooxygenase (Photinus pyralis) (P08659 whole entry, looked up): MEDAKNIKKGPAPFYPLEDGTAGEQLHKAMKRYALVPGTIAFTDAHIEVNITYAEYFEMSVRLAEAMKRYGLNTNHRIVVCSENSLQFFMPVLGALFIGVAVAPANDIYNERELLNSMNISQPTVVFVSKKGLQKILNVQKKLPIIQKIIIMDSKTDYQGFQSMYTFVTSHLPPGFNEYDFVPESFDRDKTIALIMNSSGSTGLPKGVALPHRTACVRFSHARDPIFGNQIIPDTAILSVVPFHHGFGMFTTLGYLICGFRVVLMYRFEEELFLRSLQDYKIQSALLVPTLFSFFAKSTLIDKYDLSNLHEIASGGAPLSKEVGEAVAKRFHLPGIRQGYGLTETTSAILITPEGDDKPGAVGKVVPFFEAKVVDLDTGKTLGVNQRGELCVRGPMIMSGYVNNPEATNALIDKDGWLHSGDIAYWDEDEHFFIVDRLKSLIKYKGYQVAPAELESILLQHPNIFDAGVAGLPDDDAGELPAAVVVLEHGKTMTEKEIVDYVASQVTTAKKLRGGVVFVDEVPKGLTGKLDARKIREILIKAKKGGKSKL

On to `CN[C@@H](C)[C@H]1CC[C@@H](N)[C@@H](O[C@@H]2[C@@H](O)[C@@H](O[C@H]3OC[C@@](C)(O)[C@@H](NC)[C@@H]3O)[C@H](N)C[C@@H]2N)O1` (tested in a mixture with another compound), for which the molecule was called inactive in test [1], in test [2] and in test [3]. Moreover, the Potency entry (in [4]; in [6]; in test [7]; in test [8]; in test [9]; in the test on C2A) was “inactive” in each case. Also, the Potency result in the test on CP192, with CP262, in the test with CP286 and in the test with FAB9 was “inactive” in each case. Further, in test [5], the activity change, negative = inhibition was -2.96% (inactive). In addition, the values for the max response in test [5] (setting [15]) and in test [5] (setting [16]) were -4.43% and -11.6%, respectively. Also, in test [10], the activity, negative = inhibition is 3.71% (inactive).
In the case of `CN1C[C@H](CO)C=C2c3cccc4[nH]cc(c34)C[C@@H]21`, the outcome in [1], in [2] and in [3] was inactive. Further, the Potency in [11] and in test [12] was > 20.6 µM (inactive) throughout. In test [13], the Potency entry was “inactive”. The activity change, negative = inhibition in [5] is 0.712% (inactive). For the same molecule, the max response in test [5] (setting [15]) is -6.66%; in test [5] (setting [16]) it was -5.9%.
Turning to `C[C@H]1CC[C@@H]2[C@@H](C)C(=O)O[C@H]3O[C@@]4(C)CC[C@H]1[C@@]32OO4`, the molecule was classed as inactive in [1], in test [2] and in test [3]. Moreover, the activity change, negative = inhibition in [14] is -0.23% (inactive); in test [5], -3.8% (inactive). The Potency in test [11] and in [12] was > 20.6 µM (inactive) in each case. The Potency result in [4] is “inactive”. The max response in test [5] (setting [15]) was -10.2%; in test [5] (setting [16]), -15%.
On to `C/C=C1\C[C@H](C)[C@@](O)(CO)C(=O)OCC2=CCN3CC[C@@H](OC1=O)[C@@H]23`, for which the result in test [1], in test [2] and in test [3] was inactive. Besides, the activity change, negative = inhibition was -20.5% (inactive) in test [14] and 0.17% (inactive) in [5]. In addition, the Potency in test [11] and in test [12] was > 20.6 µM (inactive) throughout. Also, in [4], the Potency entry is “inactive”. Besides, the max response came to 4.82% in test [5] (setting [15]) and 5.25% in test [5] (setting [16]).
For `COP(=O)(OC)[C@@H](O)C(Cl)(Cl)Cl`, the result in [1], in [2] and in test [3] was inactive. The figures for the activity change, negative = inhibition in test [14] and in [5] were -11.8% (inactive) and -2.04% (inactive), respectively. Moreover, the Potency in test [11] and in [12] was > 20.6 µM (inactive) throughout. The max response in test [5] (setting [15]) stood at 5.96%; in test [5] (setting [16]) it was 2.5%. Moreover, the Potency result in test [7] was “inactive”.
As to `C[C@@H]1NCCc2cc(O)c(O)cc21`, the molecule was classed as inactive in test [1], in test [2] and in test [3]. Also, the activity change, negative = inhibition in test [14] was -2.85% (inactive); in [5], -2.45% (inactive). The Potency in test [11] and in [12] was > 20.6 µM (inactive) throughout. The Potency result in [4] and in [7] was “inactive” each time. In addition, the max response in [5] (setting [15]) was -9.01%; in test [5] (setting [16]) it was -11.5%.
